The values below come from PubChem BioAssay AID463173 (ICCB-Longwood Screening Facility, Harvard Medical School, 2010).

Screen size: about 52,000 compounds; about 1,700 (3.3%) were called active. Many of the other results were omitted from the sample, so actives are more common in it than they were. Unmarked numbers belong to inactive results. No stated cut-off is given here; in the data, active means survival mostly below about 52% (no sharp cut-off); inactive means mostly above about 56%.

The assay has as its system Wild type. As to the kind of experiment: growth inhibition of S. aureus wild type versus tarO mutant, primary screen, teichoic acid synthesis inhibitors, RN4220, OD600 (AID 463173). Conditions: S. aureus RN4220 wild type/DeltatarO growth, OD600, 18 h, stronger effect = lower value, concentration not given here.
As to `Cc1ccccc1-n1c(/C=C/c2ccc(O)cc2)nc2ccccc2c1=O`, the survival is 48%.

As for `Cn1cc(C=C(C#N)C#N)c2ccccc21`, the survival is 114%.

Consider `COc1ccc(CN2C(=O)CC(=O)NC2=S)cc1`, for which the survival is 107%.

Take `Cc1ccccc1-n1c(/C=C/c2ccc(N(C)C)cc2)nc2ccccc2c1=O`: the survival was 7% (active).

In the case of `Cc1cccc(NC(=O)Cn2cc(C(=O)c3ccccc3)c3ccccc32)c1C`, the survival was 71%.

Consider `O=c1[nH]c2ccccc2c(=O)n1-c1ccc(Cl)c(Cl)c1`, for which the survival was 91%.

With `Cc1ccc(OCC(=O)Nc2ccc(Cl)cc2C(=O)c2ccccc2)cc1C`, the survival is 75%.

For the molecule `Cc1ccc(NC(=O)N(Cc2ccc3c(c2)OCO3)C2CCN(Cc3ccccc3)CC2)cc1Cl`, the survival was 133%.

For `COc1ccc(CNCC(=O)N2CCC3(CC2)OCCO3)cc1`, the survival was 107%.

On to `CCSc1nnc(NC(=O)c2cccn(Cc3ccccc3Cl)c2=O)s1`, for which the survival was 71%.

In the case of `CSc1ncc(C(=O)Nc2ccc(Cl)cc2C(=O)c2ccccc2)c(C)n1`, the survival is 88%.

`CC(C)(C)c1ccc(OCC(=O)Nc2ccc(Cl)cc2C(=O)c2ccccc2)cc1`: the survival is 63%.

On to `CC(C)C(=O)c1cn(Cc2ccccc2C#N)c2ccccc12`, for which the survival was 115%.

On to `Nc1c(C(=O)Nc2ccc(Cl)c(C(F)(F)F)c2)sc2nc3c(cc12)N1CCC3CC1`, for which the survival was 1% (active).

For `N#Cc1cc2c(nc1SCC(=O)Nc1ccc(F)c(Cl)c1)C1CCN2CC1`, the survival is -2% (active).

Turning to `Cc1cccc(-n2nc(C)c3c2NC(=O)CSC3c2ccccc2Cl)c1` (configuration not stated), the survival is 64%.

Turning to `Cc1ccc(Cl)cc1NC(=O)N(Cc1ccc2c(c1)OCO2)C1CCN(Cc2ccccc2)CC1`, the survival was 14% (active).

As to `CCOc1nc(NCc2ccco2)nc(N2CC3CC(C2)c2cccc(=O)n2C3)n1` (configuration not stated), the survival is 104%.

Take `Cc1cccc(CN2CCN(C(=O)COc3ccccc3)CC2)c1`: the survival is 108%.

Turning to `O=C(Nc1ccc(Cl)cc1C(=O)c1ccccc1)c1ccccc1Br`, the survival is 5% (active).

In the case of `COc1ccccc1-n1c(/C=C/c2ccccc2)nc2ccccc2c1=O`, the survival is 80%.

`Cc1cccc(-n2c(/C=C/c3c(C)[nH]c4ccccc34)nc3ccccc3c2=O)c1`: the survival is 108%.

As for `O=C(Nc1ccc(Cl)cc1C(=O)c1ccccc1)c1cc(Cl)cc(Cl)c1`, the survival is 140%.

Consider `Cc1ccc(NC(=O)N(Cc2ccc3c(c2)OCO3)C2CCN(Cc3ccccc3)CC2)cc1C`, for which the survival is -1% (active).

For `N#Cc1cc2c(nc1SCC(=O)Nc1ccc(C(F)(F)F)cc1)C1CCN2CC1`, the survival is 0% (active).

As for `Cc1ccc(Cn2cccc(C(=O)Nc3cc(C)on3)c2=O)cc1`, the survival was 81%.

`N#Cc1cc2c(nc1SCC(=O)Nc1cccc(C(F)(F)F)c1)C1CCN2CC1`: the survival was 0% (active).

As for `Cc1ccc2scc(N3CCN(C)CC3)c(=O)c2c1`, the survival is 136%.

Turning to `O=C(Nc1ccc2c(c1)OCO2)c1cccn(Cc2cccc([N+](=O)[O-])c2)c1=O`, the survival is 77%.

For the molecule `NC(=O)CN1C2CCC1CC(NC(=O)C1CC1)C2` (configuration not stated), the survival is 103%.

As for `CCC(N)C(=O)c1ccc(Cl)cc1` (configuration not stated), the survival is 105%.

Consider `COc1cc(OC)cc(C(=O)Nc2ccc(Cl)cc2C(=O)c2ccccc2Cl)c1`, for which the survival was 139%.

Take `Cc1cccc(-c2nc(CN3C(=O)CN=C(c4ccccc4)c4ccccc43)c(C)o2)c1`: the survival is 2% (active).

In the case of `O=S1(=O)N(Cc2ccccc2)CCCN1Cc1ccc(F)cc1Cl`, the survival is 76%.

On to `N#Cc1cc2c(nc1SCC(=O)Nc1ccc(Cl)c(C(F)(F)F)c1)C1CCN2CC1`, for which the survival is 2% (active).

For the molecule `COc1ccc(-c2nc(CN3C(=O)CN=C(c4ccccc4)c4ccccc43)c(C)o2)cc1OC`, the survival is 96%.

Take `CN1CCC2(CC1)CC(NC=O)c1ccccc1O2` (configuration not stated): the survival was 108%.

Take `O=C1NC(=O)N(Cc2ccco2)C(=O)/C1=C\c1ccco1`: the survival was 111%.

`COC(=O)C1=C(C)OC(N)=C(C#N)C12C(=O)Nc1ccc(C)cc12` (configuration not stated): the survival is 96%.

In the case of `O=C(COc1ccc(Br)cc1)Nc1ccc(Cl)cc1C(=O)c1ccccc1`, the survival was 72%.

Consider `O=C(Nc1ccc2c(c1)OCO2)c1cccn(Cc2ccc(F)cc2)c1=O`, for which the survival was 59%.

Regarding `COc1ccc(NC(=O)CCc2nc(C3=CCN(Cc4cccc(Cl)c4)CC3)no2)cc1OC`, the survival is 76%.

For `Nc1c(C(=O)Nc2ccc(F)c(Cl)c2)sc2nc3c(cc12)N1CCC3CC1`, the survival was 105%.

Turning to `COc1ccc(-c2nc(CN3C(=O)CN=C(c4ccccc4)c4ccccc43)c(C)o2)cc1`, the survival is 93%.

As to `O=c1c2ccccc2nc(/C=C\c2ccccc2F)n1-c1ccc(O)cc1`, the survival is 73%.

As to `Nc1c(C(=O)Nc2ccc(OC(F)(F)F)cc2)sc2nc3c(cc12)N1CCC3CC1`, the survival was 167%.

In the case of `Cc1ccccc1-c1nc(CN2C(=O)CN=C(c3ccccc3)c3ccccc32)c(C)o1`, the survival is 2% (active).

For the molecule `N#Cc1cccc(NC(=O)CSc2nc3c(cc2C#N)N2CCC3CC2)c1`, the survival was 76%.

For the molecule `Cc1ccc(C)c(CN2C(=O)c3ccccc3Sc3ccc(C(=O)N4CCC5(CC4)OCCO5)cc32)c1`, the survival is 14% (active).

Regarding `COC(=O)c1ccc(NC(=O)c2cccn(Cc3ccccc3C)c2=O)cc1`, the survival was 88%.

As for `C1CNC2NCCNC2N1` (configuration not stated), the survival is 125%.

`Cc1ccccc1-n1c(/C=C/c2c(C)[nH]c3ccccc23)nc2ccccc2c1=O`: the survival was 6% (active).

In the case of `CN(C)c1ccc(NC(=O)c2sc3nc4c(cc3c2N)N2CCC4CC2)cc1`, the survival is 114%.

On to `COc1cccc(-n2c(/C=C/c3ccccc3O)nc3ccccc3c2=O)c1`, for which the survival was 20%.

For `O=C(Nc1ccc(Br)cc1C(=O)c1ccccc1Cl)c1ccc(Br)cc1`, the survival was 136%.

With `CC(=O)c1ccc(NC(=O)c2sc3nc4c(cc3c2N)N2CCC4CC2)cc1`, the survival was 95%.

As to `Cc1ccc(NC(=O)N(Cc2ccc3c(c2)OCO3)C2CCN(Cc3ccccc3)CC2)cc1F`, the survival is 76%.

`N#Cc1cc2c(nc1SCC(=O)Nc1cccc(F)c1)C1CCN2CC1`: the survival was -3% (active).

As for `c1cc(C2CCNCC2)ccn1`, the survival was 104%.

In the case of `O=C1NC(=O)C(C(CC(=O)c2ccccc2)c2ccccc2)C(=O)N1` (configuration not stated), the survival is 116%.

Turning to `CCOc1ccc2nc(NC(=O)c3cccn(Cc4ccc(C)cc4)c3=O)sc2c1`, the survival was 76%.

As for `Cc1ccc(-c2nc(CN3C(=O)CN=C(c4ccccc4)c4ccccc43)c(C)o2)cc1`, the survival is 72%.

Regarding `Cc1cc(NC(=O)c2cccn(Cc3cccc(Cl)c3)c2=O)no1`, the survival is 72%.

As for `Nc1c(C(=O)Nc2ccc(Br)cc2F)sc2nc3c(cc12)N1CCC3CC1`, the survival is 134%.

Turning to `O=c1c2ccccc2nc(/C=C/c2ccccc2F)n1-c1cccc(O)c1`, the survival is 11% (active).

In the case of `CC(=O)N1CC(=O)Nc2ccc(F)cc2C1c1ccccc1` (configuration not stated), the survival is 82%.

For the molecule `O=C(Nc1ccccc1)N(Cc1ccc2c(c1)OCO2)C1CCN(Cc2ccccc2)CC1`, the survival was 78%.

In the case of `Cc1cccc(Cn2cccc(C(=O)Nc3nnc(C)s3)c2=O)c1`, the survival was 71%.

In the case of `CCCSc1nc2ccccc2c(=O)n1-c1ccccc1OC`, the survival was -1% (active).

As to `Cc1ccc(CN2C(=O)c3ccccc3Sc3ccc(C(=O)N4CCC5(CC4)OCCO5)cc32)cc1`, the survival is 75%.

Take `CCCOc1ccc(C2SCC(=O)Nc3c2c(C)nn3-c2cccc(C)c2)cc1OC` (configuration not stated): the survival was 62%.

With `O=c1c2ccccc2nc(/C=C/c2ccccc2)n1-c1ccccc1F`, the survival is 97%.

Take `COc1ccc(CN2CCNCC2)cc1`: the survival was 98%.

With `CCCC1(CCC)C(=O)NC(=Nc2ccccc2)NC1=O`, the survival is 107%.

In the case of `COc1ccc(C(=O)Nc2ccc(Cl)cc2C(=O)c2ccccc2)c(OC)c1`, the survival was -2% (active).

For `Cn1c(=O)n(C)c2cc(CNCCc3ccc(F)cc3)ccc21`, the survival was 86%.

For `CSc1nc2ccccc2c(=O)n1-c1ccccc1C`, the survival is 107%.

As to `O=C1CN=C(c2ccccc2Cl)c2cc(Cl)ccc2N1Cc1cccc(Cl)c1`, the survival is 128%.

Turning to `CCOc1ccc(CC2(CCc3ccncc3)C(=O)NC(=O)NC2=O)cc1`, the survival was 96%.

For the molecule `Cc1cc(-n2c(/C=C/c3ccc(Br)s3)nc3ccccc3c2=O)ccc1Br`, the survival is 66%.

In the case of `Nc1c(C(=O)Nc2cccc(Br)c2)sc2nc3c(cc12)N1CCC3CC1`, the survival was 63%.

`CC(c1ccccc1F)n1cc(C(=O)NC2CCCC2)nn1` (configuration not stated): the survival was 103%.

As for `Cc1ccccc1-n1c(/C=C/c2ccccc2F)nc2ccccc2c1=O`, the survival was 7% (active).

`COc1cccc(-n2c(/C=C\c3ccc(Cl)cc3)nc3ccccc3c2=O)c1`: the survival was 48%.

On to `COc1ccc(-n2c(/C=C\c3ccccc3F)nc3ccccc3c2=O)c(OC)c1`, for which the survival was 68%.

As to `O=C(COc1ccccc1)N1CCN(Cc2ccc(Br)cc2)CC1`, the survival is 100%.

For the molecule `Cc1c(C(c2ccc(Br)cc2)c2c(O)c3ccccc3oc2=O)c(=O)n(-c2ccccc2)n1C` (configuration not stated), the survival is 69%.

For the molecule `CCOc1ccc(-n2c(/C=C/c3ccccc3)nc3ccccc3c2=O)cc1`, the survival is 136%.

On to `CCCc1nc(SC)ncc1C(=O)Nc1ccc(Cl)cc1C(=O)c1ccccc1`, for which the survival was 84%.

Regarding `Nc1c(C(=O)Nc2ccc(Cl)cc2)sc2nc3c(cc12)N1CCC3CC1`, the survival is 95%.

For `CCCCc1nn2c(=O)cc(COC(=O)Cc3ccccc3)nc2s1`, the survival is 84%.

Regarding `CCCCn1c(=O)c(C(=O)NC)c(O)c2ccccc21`, the survival was 112%.

Consider `COc1cccc(-n2c(/C=C/c3cccc(C)c3)nc3ccccc3c2=O)c1`, for which the survival is 0% (active).

For `Cc1oc(-c2ccc(Cl)cc2)nc1CN1C(=O)CN=C(c2ccccc2)c2ccccc21`, the survival is 80%.

Consider `O=C(c1ccc2c(c1)N(Cc1ccc(F)cc1Cl)C(=O)c1ccccc1S2)N1CCC2(CC1)OCCO2`, for which the survival is 78%.

Take `O=C(Nc1ccc(Br)cc1C(=O)c1ccccc1)c1ccccc1`: the survival was -1% (active).

With `O=C(Nc1ccc(Br)cc1C(=O)c1ccccc1Cl)c1ccccc1F`, the survival was 76%.
